Dicer inh – blocks human Dicer maturation of pre-miR-21; cat-ELCCA pre-miR-21 Dicer processing, chemiluminescence; active compounds read high; actives 6% (n = 47,000); Q9UPY3; z-score at 25 µM; AID 1347074; in the data active means z-score above about 3, passing the limit was not always enough;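 further: higher signal means more uncleaved substrate so more Dicer inhibition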
Of the large screens only hits and unclear results are named; the others gave an inactive call. The sample as a whole holds a higher share of hits than the screen did.

O=C(Nc1nc2n(n1)C(c1ccc(F)cc1)C=C(c1ccccc1)N2)c1cccs1 (stereo unspecified)	none
CSc1ccc(-c2ncnn2-c2cccc(Cl)c2C)cc1	none
O=C(CSc1nc2ccccc2nc1N1CCCCC1)NCC1CCCO1 (stereo unspecified)	Dicer inh 3.11
CCOc1ccc(C2C(C(=O)OCCOc3ccccc3)=C(C)NC3=C2C(=O)CC(C)(C)C3)cc1 (stereo unspecified)	none
Cn1c2c(c(=O)[nH]c1=O)C(c1ccc(Br)cc1)C1=C(N2)c2ccccc2C1=O (stereo unspecified)	none
CSC(N)=Nc1ccccc1	none
CCOc1cc(N2CCOCC2)c(OCC)cc1NS(=O)(=O)c1ccc(OC)cc1	none
CCOc1ccc(C2Nc3c(C)cccc3-c3cc(C)nn32)cc1 (stereo unspecified)	none
CCCOC(=O)C1=C(C)NC2=C(C(=O)CCC2)C1c1ccc(O)c(OCC)c1 (stereo unspecified)	none
COc1ccc(-c2cc(C(F)F)n3ncc(C(=O)N4CCSCC4)c3n2)cc1	Dicer inh 3
Cn1c(=O)c2c(nc(Sc3ccccc3N)n2C)n(C)c1=O	none
O=C1SC(Nc2cccc(Br)c2)C(=O)N1c1ccccc1 (stereo unspecified)	none
CN(C)c1ccc(C2CC(=O)c3ccccc3N2)cc1 (stereo unspecified)	none
COCCCN=C(Nc1cc(C)c(C)cc1C)SC	Dicer inh 3.9
O=C1SC(Nc2ccccc2Br)C(=O)N1c1ccccc1 (stereo unspecified)	none
CSC1=N/C(=C\c2ccc(Cl)cc2)C(=O)N1N(C)C	none
COC(=O)C1=C(C)NC(=O)CC1c1ccc(F)cc1 (stereo unspecified)	none
FC(F)(F)c1cccnc1SCc1ccc(Cl)cc1	none
COCCNC(=O)CSc1nc(-c2ccco2)cc(C(F)(F)F)n1	none
Cc1cc(C)c(Nc2nc3cc(Br)cc(C)c3s2)c(C)c1	Dicer inh 3.77
CCC1=C(C(=O)OC)C(c2ccc(N(C)C)cc2)n2ncnc2N1 (stereo unspecified)	none
O=c1c(Oc2ccccc2Br)c(C(F)(F)F)oc2cc(O)ccc12	none
O=C1C(C2=NC(c3ccccn3)C3C(=O)N(c4ccc(Cl)cc4)C(=O)C23)=C(O)c2ccccc21 (stereo unspecified)	none
CCn1nc(C)c(Br)c1C(=O)NNC(=O)c1ncc(C(F)(F)F)cc1Cl	none
COc1ccc(C2Nc3ccccc3NC3=C2C(=O)CC(c2ccccc2)C3)c(OC)c1 (stereo unspecified)	none
O=C1CCCC2=C1C(c1ccccc1Cl)Nc1ccc(C(=O)c3ccccc3)cc1N2 (stereo unspecified)	none
Cc1ccc([N+](=O)[O-])cc1S(=O)(=O)Nc1ccc(F)cc1	none
Cn1c2c(c(=O)[nH]c1=O)C(c1ccc(F)cc1)C1=C(N2)c2ccccc2C1=O (stereo unspecified)	none
Cc1cc(-c2nc(C)c(C(=O)NNC(=O)Nc3ccc(Cl)cc3Cl)s2)no1	Dicer inh 3.11
C=CCn1c2ccccc2c2nnc(SCC(=O)Nc3cc(C)on3)nc21	none
CS/C(=C\C(=O)c1cccs1)NCc1ccco1	none
COc1ccc(COC(=O)C2=C(C)NC3=C(C(=O)CCC3)C2c2cc(Cl)c(O)c(OC)c2)cc1 (stereo unspecified)	none
CCOC(=O)C(=CNc1nc2ccc(OC)cc2s1)C(=O)OCC	none
O=C1c2ccccc2C(=O)N1CN1CCN(C(c2ccccc2)c2ccccc2)CC1	none
O=c1[nH]c2ccccc2c2ccccc12	none
CCOC(=O)NC(=S)Nc1cccc(C)n1	none
O=S(=O)(Nc1nc2ccccc2nc1NCc1ccccc1)c1ccc(Cl)cc1	Dicer inh 6
CC1CN(c2nc3ccccc3nc2SCC(=O)NC2CCCCC2)CC(C)O1 (stereo unspecified)	none
COc1ccc(C2CC(=O)C3=C(C2)Nc2ccccc2NC3c2cccc3ccccc23)cc1OC (stereo unspecified)	Dicer inh 5.4
CC(C)(C)c1cnnn1-c1ccc(NC(=O)c2cccs2)cc1	none
COc1ccc(C2Nc3ccc4ccccc4c3C3=C2C(=O)CC(C)(C)C3)c(OC)c1 (stereo unspecified)	none
FC(F)(F)Oc1ccccc1NCn1nnc2ccccc21	Dicer inh 3.58
FC(F)(F)c1nnc(Nc2ccc(Cl)cc2)s1	Dicer inh 7.3
CCOC(=O)N1CCN(C(=O)N2c3ccccc3Sc3ccccc32)CC1	Dicer inh 4.7
O=C1c2cc([N+](=O)[O-])ccc2-c2ccc([N+](=O)[O-])cc21	Dicer inh 7.7
Cc1ccc(C(=O)CSc2n[nH]c(-c3ccco3)n2)cc1C	none
COc1ccc(CN2CCN(Cc3ccc4c(c3)OCO4)CC2)c2ccccc12	none
CC1=C(C(N)=O)C(c2ccc(Cl)cc2)n2nc(-c3ccc(N(C)C)cc3)nc2N1 (stereo unspecified)	none
CCOC(=O)Cc1nc2ccccc2o1	none
CCOC(=O)c1cnn(-c2ccccc2)c1NC(=O)CN1CCOCC1	none
Cc1ccc(S(=O)(=O)NC(=O)NCCNc2ncc(C(F)(F)F)cc2Cl)cc1	none
CCn1nc(C)c([N+](=O)[O-])c1C(=O)Nc1ccc(Cl)cc1	none
O=C(Oc1nsnc1N1CCOCC1)N1CCCCC1	none
OCCCCCCN(Cn1nnc2ccccc21)Cn1nnc2ccccc21	none
C/C=C/CC(=O)Nc1nc(CC(=O)OCC)cs1	none
Cc1nc(C(F)(F)F)ccc1C(=O)Oc1ccc2c(c1)OCO2	none
Cc1ccc(C)n1-c1ccc(-c2n[nH]c(=S)n2-c2ccccc2)cc1	none
Cc1nnc(-c2ccc(C(F)(F)F)cn2)nc1C	none
Oc1ccc(Cl)cc1Sc1cc(Cl)ccc1O	Dicer inh 3.16
CCOC(=O)NC(=S)Nc1ccc(C(C)(C)C)cc1	Dicer inh 5.1
COC(=O)c1ccc(C2Oc3ccccc3C3CC(c4cc(OC)ccc4O)=NN32)cc1 (stereo unspecified)	none
Cc1cc(C)cc(NC(=O)C2Sc3nnc(C)n3NC2c2ccc(Cl)cc2)c1 (stereo unspecified)	none
Cc1noc(N2C(=O)C3C4C=CC(C4)C3C2=O)c1C (stereo unspecified)	none
CCOC(=O)c1sc(Nc2nc(C)c(CC)c(OC)n2)nc1C	none
NC(=O)C1c2ccccc2Oc2ccccc21	none
O=C1C2ON(c3ccccc3)C(c3ccccc3O)C2C(=O)N1c1ccc(Br)cc1 (stereo unspecified)	Dicer inh 3.4
CC1CN(c2nc3ccccc3nc2SCC(=O)NC2CCCC2)CC(C)O1 (stereo unspecified)	none
COc1cc(CN2CCN(Cc3ccc(OC)cc3OC)CC2)cc(OC)c1	none
Cc1ccccc1NC(=O)Nc1cc(-c2ccccc2)nn1C	none
Cc1ccc(CSC2=NCCCN2C2CCCCC2)cc1	none
COC(=O)C1=C(C)Nc2[nH]c(=O)[nH]c(=O)c2C1c1ccc(OCc2ccccc2)cc1 (stereo unspecified)	none
O=C(NCCNc1ncc(C(F)(F)F)cc1Cl)C1=Cc2cc(Cl)ccc2OC1	none
CCOC(=O)NC(C(=O)OCC)(c1ccc(F)cc1)C(F)(F)F (stereo unspecified)	none
COC(=O)Cc1c(C)ncnc1OCC(=O)Nc1ccc2c(c1)OCCO2	none
CCOC(=O)NC(=S)Nc1ccc(F)cc1	Dicer inh 6.69
COc1ccc(C2C3=C(CCCC3=O)Nc3ncnn32)cc1OC (stereo unspecified)	none
Cc1nn2c3ccccc3n(CCN3CCCCC3)c2nc1=O	Dicer inh 3.1
O=C(c1nn2c(c1Cl)NC(c1ccc(Cl)cc1)CC2C(F)(F)F)N1CCSCC1 (stereo unspecified)	none
N/C(=N\OCc1ccc(Cl)cc1)c1cc(Cl)c(N)c(Cl)c1	none
CCCc1n(CC(O)COc2ccccc2C)c2ccccc2[n+]1C (stereo unspecified)	none
